Laboratory results: ChEMBL document CHEMBL2218924, “A broad activity screen in support of a chemogenomic map for kinase signalling research and drug discovery” (Biochem J, 2013)

Tests used:
[1] = target: T1, Ephrin type-A receptor 3 (Homo sapiens) (UniProt P29320); conditions: at 10 µM
T1 sequence (whole entry): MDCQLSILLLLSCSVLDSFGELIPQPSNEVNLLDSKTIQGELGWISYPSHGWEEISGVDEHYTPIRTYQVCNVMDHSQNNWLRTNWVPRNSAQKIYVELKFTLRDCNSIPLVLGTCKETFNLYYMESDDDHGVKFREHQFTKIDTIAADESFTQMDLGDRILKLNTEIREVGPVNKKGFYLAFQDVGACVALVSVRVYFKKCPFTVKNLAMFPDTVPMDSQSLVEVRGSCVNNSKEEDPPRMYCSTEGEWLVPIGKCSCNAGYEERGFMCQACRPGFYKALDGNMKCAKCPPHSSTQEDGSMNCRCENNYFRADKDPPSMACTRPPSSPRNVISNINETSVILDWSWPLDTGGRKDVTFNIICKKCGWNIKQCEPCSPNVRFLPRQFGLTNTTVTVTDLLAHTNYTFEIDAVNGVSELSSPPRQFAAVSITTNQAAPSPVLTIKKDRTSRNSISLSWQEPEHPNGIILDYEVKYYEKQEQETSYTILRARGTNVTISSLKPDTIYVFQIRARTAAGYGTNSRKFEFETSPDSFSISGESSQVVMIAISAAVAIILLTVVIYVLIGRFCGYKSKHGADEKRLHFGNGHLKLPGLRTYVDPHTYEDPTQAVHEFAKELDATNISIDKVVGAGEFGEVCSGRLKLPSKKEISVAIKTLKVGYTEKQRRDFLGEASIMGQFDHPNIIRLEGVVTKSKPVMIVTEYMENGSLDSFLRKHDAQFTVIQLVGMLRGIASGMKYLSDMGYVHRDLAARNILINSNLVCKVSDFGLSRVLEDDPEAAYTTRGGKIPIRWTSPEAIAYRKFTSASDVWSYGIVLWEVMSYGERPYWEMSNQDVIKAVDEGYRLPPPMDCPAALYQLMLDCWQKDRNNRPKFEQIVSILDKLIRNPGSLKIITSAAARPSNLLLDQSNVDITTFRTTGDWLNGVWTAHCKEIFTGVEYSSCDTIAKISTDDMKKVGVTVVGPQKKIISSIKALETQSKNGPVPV

[2] = target: Ephrin type-A receptor 4 (Homo sapiens) (UniProt P54764); conditions: at 1 µM
Ephrin type-A receptor 4 (Homo sapiens), sequence (P54764 whole entry): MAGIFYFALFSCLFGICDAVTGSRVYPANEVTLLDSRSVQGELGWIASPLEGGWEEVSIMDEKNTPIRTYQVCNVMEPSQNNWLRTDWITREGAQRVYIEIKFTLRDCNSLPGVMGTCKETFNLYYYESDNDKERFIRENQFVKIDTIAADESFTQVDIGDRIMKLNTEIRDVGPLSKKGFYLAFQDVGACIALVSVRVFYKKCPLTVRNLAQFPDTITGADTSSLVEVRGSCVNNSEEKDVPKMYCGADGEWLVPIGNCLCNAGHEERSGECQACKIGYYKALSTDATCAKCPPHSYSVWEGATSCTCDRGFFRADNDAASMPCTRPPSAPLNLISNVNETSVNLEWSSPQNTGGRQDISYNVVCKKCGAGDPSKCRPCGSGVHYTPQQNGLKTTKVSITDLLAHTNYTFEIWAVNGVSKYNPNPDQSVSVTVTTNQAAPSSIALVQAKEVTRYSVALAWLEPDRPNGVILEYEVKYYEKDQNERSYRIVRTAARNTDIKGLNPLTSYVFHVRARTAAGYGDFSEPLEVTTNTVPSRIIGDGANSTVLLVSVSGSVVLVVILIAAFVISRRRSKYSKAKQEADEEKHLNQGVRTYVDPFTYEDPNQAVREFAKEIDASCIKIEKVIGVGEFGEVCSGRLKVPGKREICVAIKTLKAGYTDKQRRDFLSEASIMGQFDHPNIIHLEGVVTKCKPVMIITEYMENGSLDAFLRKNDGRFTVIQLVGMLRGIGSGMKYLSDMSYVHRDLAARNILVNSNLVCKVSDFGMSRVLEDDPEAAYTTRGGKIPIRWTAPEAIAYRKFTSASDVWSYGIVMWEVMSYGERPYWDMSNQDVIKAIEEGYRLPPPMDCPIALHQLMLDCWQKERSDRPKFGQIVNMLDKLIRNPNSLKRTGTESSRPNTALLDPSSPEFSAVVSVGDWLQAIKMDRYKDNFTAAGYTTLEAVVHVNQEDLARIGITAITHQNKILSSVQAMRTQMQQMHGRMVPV

[3] = target: Ephrin type-A receptor 4 (Homo sapiens) (UniProt P54764); conditions: at 10 µM
[4] = target: Ephrin type-A receptor 5 (Homo sapiens) (UniProt P54756); conditions: at 1 µM
Ephrin type-A receptor 5 (Homo sapiens), sequence (P54756 whole entry): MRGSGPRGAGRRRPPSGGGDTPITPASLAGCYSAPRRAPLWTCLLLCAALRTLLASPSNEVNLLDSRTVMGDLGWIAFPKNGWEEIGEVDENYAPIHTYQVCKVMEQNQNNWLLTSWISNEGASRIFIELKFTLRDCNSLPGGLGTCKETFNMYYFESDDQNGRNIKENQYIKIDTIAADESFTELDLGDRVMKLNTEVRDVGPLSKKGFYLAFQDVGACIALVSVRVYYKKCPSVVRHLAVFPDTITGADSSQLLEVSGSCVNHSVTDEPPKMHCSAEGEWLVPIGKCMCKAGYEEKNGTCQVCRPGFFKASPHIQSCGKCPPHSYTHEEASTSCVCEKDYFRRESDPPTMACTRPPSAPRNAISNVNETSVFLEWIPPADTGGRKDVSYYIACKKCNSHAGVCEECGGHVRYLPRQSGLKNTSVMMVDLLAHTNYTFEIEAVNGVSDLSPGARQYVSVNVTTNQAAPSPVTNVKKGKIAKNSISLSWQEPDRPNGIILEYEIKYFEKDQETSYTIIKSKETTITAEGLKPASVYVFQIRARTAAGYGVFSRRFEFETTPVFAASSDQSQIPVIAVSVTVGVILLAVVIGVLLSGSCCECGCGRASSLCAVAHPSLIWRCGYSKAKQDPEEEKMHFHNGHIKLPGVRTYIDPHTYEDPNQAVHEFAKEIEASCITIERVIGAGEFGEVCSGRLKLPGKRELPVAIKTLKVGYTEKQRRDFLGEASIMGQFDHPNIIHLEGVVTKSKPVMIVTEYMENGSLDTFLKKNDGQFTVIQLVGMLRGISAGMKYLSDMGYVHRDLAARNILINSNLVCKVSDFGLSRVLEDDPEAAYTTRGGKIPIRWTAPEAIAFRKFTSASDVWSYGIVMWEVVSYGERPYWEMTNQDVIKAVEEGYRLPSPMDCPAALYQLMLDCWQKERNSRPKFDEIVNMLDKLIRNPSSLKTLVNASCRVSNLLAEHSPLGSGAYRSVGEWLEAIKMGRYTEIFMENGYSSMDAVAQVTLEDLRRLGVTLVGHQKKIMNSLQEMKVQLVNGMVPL

[5] = target: Ephrin type-A receptor 5 (Homo sapiens) (UniProt P54756); conditions: at 10 µM
[6] = target: Ephrin type-A receptor 7 (Homo sapiens) (UniProt Q15375); conditions: at 1 µM
Ephrin type-A receptor 7 (Homo sapiens), sequence (Q15375 28-998 limits assumed): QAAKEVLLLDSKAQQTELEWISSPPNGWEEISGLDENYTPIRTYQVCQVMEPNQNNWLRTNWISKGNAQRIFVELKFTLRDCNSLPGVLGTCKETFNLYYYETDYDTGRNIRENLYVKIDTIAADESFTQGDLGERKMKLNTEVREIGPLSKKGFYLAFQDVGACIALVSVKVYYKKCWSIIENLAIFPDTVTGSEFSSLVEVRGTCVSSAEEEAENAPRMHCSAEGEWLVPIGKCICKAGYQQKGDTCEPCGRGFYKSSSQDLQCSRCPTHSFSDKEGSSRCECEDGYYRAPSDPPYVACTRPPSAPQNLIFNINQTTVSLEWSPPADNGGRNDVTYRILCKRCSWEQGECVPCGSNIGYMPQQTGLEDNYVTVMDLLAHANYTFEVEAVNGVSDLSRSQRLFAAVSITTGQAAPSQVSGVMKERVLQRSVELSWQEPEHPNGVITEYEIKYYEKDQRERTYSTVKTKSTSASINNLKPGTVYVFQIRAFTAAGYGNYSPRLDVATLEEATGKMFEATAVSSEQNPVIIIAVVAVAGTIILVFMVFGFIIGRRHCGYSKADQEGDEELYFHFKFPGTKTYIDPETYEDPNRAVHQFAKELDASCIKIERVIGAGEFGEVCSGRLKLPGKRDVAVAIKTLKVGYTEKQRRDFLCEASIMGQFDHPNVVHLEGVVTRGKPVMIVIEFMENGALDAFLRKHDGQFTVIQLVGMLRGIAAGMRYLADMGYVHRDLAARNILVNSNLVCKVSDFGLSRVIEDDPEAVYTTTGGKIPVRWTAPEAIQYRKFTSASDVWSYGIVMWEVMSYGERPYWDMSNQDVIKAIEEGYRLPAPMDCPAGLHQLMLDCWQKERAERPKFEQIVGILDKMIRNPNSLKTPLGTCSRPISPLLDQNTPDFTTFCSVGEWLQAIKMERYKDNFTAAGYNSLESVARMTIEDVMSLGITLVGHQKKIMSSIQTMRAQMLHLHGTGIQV

[7] = target: Ephrin type-A receptor 7 (Homo sapiens) (UniProt Q15375); conditions: at 10 µM
[8] = target: T2, Ephrin type-A receptor 8 (Homo sapiens) (UniProt P29322); conditions: at 1 µM
T2 sequence (whole entry): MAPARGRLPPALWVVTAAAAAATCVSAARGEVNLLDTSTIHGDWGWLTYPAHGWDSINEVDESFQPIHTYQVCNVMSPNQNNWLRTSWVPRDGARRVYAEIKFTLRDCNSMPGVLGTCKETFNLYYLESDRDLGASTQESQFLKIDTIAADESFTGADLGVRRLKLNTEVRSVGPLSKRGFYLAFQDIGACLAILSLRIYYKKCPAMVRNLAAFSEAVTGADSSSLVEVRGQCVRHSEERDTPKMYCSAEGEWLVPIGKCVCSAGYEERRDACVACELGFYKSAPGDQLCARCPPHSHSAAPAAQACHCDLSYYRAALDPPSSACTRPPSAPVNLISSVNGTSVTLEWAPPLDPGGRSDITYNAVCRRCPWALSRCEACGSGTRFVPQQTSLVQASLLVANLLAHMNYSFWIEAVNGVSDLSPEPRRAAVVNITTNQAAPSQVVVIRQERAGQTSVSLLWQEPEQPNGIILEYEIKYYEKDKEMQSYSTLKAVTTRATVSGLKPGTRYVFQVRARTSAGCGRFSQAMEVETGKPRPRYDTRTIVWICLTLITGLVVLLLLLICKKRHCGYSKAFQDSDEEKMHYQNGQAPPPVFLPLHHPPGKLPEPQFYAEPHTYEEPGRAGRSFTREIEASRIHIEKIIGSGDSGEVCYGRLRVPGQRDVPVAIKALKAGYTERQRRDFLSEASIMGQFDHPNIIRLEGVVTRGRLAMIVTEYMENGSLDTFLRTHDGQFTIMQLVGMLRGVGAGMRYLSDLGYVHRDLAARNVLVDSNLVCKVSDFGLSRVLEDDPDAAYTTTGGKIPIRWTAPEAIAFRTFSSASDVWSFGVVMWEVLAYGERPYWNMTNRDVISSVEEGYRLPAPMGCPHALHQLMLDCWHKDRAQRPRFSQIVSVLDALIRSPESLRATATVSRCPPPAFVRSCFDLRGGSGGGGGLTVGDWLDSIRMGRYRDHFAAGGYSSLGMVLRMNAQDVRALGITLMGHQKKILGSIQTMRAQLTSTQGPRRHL

[9] = target: T2, Ephrin type-A receptor 8 (Homo sapiens); conditions: at 10 µM
[10] = target: T3, Ephrin type-B receptor 1 (Homo sapiens) (UniProt P54762); conditions: at 1 µM
T3 sequence (whole entry): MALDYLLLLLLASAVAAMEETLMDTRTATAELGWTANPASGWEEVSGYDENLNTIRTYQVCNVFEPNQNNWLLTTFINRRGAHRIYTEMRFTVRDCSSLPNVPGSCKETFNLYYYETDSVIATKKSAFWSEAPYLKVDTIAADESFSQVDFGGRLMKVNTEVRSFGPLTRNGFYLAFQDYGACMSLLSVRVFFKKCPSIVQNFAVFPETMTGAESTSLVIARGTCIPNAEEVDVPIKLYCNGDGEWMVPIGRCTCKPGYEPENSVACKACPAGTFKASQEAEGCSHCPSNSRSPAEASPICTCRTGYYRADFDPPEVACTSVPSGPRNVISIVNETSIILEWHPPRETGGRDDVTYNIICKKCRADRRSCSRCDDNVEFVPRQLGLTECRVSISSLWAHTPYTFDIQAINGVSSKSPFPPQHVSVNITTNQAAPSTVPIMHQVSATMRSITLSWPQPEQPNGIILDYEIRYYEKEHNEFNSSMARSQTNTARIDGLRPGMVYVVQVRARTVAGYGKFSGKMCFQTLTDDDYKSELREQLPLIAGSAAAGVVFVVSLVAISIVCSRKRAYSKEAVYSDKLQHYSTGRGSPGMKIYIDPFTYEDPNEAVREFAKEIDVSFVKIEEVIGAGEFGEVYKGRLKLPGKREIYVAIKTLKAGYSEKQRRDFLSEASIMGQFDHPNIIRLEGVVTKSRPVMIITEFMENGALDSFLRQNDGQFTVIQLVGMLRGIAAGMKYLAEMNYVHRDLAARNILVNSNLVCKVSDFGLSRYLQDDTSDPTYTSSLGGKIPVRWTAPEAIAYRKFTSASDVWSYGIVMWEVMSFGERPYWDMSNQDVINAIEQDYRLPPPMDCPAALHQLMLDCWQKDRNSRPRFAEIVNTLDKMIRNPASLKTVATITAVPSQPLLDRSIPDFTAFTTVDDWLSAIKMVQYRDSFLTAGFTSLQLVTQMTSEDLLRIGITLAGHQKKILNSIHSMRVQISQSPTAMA

[11] = target: T3, Ephrin type-B receptor 1 (Homo sapiens); conditions: at 10 µM
[12] = target: T4, Ephrin type-B receptor 2 (Homo sapiens) (UniProt P29323); conditions: at 1 µM
T4 sequence (whole entry): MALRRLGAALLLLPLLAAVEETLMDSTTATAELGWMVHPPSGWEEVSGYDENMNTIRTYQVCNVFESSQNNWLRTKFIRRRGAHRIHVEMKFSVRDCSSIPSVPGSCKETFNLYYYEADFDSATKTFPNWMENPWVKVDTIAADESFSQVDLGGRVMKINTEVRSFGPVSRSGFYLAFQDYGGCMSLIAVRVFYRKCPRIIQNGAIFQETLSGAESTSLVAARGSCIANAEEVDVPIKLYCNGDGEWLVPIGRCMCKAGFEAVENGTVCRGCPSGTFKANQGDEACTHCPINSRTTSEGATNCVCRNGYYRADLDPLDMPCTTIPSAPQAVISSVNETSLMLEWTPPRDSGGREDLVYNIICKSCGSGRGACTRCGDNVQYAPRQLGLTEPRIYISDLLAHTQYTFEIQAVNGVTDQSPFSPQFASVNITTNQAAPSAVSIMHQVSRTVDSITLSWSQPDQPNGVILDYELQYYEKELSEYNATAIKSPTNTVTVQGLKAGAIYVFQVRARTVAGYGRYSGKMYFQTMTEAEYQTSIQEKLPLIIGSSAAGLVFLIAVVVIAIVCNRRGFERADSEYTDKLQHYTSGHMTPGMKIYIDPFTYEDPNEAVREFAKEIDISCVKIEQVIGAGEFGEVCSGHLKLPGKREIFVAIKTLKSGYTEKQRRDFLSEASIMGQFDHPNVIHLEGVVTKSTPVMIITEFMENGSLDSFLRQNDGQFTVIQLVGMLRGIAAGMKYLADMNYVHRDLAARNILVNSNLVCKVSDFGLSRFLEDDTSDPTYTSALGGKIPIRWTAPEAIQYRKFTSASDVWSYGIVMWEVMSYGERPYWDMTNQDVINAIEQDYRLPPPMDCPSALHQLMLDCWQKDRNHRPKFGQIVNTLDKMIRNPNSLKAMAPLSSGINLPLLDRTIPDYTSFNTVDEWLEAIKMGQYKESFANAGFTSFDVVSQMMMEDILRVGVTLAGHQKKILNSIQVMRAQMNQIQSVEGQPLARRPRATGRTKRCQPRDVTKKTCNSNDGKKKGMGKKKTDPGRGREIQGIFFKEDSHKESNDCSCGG

[13] = target: T4, Ephrin type-B receptor 2 (Homo sapiens); conditions: at 10 µM
[14] = target: T5, Ephrin type-B receptor 3 (Homo sapiens) (UniProt P54753); conditions: at 1 µM
T5 sequence (whole entry): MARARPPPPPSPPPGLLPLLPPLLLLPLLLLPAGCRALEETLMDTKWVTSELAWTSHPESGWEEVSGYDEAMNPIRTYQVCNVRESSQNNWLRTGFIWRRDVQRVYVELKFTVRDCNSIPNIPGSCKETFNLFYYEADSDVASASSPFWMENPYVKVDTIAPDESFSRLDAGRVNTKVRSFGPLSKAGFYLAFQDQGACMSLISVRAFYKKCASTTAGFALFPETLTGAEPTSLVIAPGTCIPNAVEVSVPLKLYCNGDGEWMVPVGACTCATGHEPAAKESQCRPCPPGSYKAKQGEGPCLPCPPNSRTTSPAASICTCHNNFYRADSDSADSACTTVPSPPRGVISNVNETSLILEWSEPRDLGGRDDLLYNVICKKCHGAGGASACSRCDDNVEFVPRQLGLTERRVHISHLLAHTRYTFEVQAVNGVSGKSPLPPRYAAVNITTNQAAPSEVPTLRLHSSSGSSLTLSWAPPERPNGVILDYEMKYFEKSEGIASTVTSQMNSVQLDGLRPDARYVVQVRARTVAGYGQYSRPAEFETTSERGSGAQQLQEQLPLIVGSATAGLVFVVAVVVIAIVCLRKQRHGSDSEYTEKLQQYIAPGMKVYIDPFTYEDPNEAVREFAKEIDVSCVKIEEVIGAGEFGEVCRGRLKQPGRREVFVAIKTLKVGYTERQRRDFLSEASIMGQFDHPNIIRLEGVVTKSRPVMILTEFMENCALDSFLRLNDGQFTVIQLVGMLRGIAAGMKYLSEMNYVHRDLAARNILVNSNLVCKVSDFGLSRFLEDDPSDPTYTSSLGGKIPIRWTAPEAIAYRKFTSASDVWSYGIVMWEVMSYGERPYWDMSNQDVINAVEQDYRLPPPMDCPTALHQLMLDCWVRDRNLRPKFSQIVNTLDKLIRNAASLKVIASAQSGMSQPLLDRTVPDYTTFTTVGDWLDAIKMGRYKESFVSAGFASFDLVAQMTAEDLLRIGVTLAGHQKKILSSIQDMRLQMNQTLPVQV

[15] = target: T5, Ephrin type-B receptor 3 (Homo sapiens); conditions: at 10 µM
[16] = target: T6, Ephrin type-B receptor 4 (Homo sapiens) (UniProt P54760); conditions: at 1 µM
T6 sequence (whole entry): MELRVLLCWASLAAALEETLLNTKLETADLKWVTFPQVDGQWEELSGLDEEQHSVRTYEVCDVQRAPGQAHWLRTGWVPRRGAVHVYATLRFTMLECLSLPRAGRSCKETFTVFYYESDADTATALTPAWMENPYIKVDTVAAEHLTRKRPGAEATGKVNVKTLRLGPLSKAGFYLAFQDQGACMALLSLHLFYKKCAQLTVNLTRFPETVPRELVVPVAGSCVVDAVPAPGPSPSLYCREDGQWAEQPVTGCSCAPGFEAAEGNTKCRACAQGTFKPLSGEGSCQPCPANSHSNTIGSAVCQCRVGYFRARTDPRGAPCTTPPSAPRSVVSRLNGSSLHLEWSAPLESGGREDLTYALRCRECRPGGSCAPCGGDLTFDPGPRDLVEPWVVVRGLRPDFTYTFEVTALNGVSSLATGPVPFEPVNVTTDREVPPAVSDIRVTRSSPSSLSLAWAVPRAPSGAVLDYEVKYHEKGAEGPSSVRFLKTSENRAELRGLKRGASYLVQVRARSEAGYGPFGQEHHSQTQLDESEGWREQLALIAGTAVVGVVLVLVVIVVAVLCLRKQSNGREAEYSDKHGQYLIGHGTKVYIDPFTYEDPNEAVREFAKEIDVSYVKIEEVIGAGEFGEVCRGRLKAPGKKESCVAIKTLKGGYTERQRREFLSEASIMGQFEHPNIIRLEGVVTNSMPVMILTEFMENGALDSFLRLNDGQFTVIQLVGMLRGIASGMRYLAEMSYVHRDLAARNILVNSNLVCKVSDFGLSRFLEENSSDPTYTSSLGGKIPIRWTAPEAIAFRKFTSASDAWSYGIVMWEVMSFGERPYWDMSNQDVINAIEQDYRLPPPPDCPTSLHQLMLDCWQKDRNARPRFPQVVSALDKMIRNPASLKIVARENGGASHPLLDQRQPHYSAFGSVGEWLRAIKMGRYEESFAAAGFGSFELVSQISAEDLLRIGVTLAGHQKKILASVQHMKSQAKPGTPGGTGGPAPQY

[17] = target: T6, Ephrin type-B receptor 4 (Homo sapiens); conditions: at 10 µM
[18] = target: Receptor tyrosine-protein kinase erbB-4 (Homo sapiens) (UniProt Q15303); conditions: at 1 µM
Receptor tyrosine-protein kinase erbB-4 (Homo sapiens), sequence (Q15303 whole entry): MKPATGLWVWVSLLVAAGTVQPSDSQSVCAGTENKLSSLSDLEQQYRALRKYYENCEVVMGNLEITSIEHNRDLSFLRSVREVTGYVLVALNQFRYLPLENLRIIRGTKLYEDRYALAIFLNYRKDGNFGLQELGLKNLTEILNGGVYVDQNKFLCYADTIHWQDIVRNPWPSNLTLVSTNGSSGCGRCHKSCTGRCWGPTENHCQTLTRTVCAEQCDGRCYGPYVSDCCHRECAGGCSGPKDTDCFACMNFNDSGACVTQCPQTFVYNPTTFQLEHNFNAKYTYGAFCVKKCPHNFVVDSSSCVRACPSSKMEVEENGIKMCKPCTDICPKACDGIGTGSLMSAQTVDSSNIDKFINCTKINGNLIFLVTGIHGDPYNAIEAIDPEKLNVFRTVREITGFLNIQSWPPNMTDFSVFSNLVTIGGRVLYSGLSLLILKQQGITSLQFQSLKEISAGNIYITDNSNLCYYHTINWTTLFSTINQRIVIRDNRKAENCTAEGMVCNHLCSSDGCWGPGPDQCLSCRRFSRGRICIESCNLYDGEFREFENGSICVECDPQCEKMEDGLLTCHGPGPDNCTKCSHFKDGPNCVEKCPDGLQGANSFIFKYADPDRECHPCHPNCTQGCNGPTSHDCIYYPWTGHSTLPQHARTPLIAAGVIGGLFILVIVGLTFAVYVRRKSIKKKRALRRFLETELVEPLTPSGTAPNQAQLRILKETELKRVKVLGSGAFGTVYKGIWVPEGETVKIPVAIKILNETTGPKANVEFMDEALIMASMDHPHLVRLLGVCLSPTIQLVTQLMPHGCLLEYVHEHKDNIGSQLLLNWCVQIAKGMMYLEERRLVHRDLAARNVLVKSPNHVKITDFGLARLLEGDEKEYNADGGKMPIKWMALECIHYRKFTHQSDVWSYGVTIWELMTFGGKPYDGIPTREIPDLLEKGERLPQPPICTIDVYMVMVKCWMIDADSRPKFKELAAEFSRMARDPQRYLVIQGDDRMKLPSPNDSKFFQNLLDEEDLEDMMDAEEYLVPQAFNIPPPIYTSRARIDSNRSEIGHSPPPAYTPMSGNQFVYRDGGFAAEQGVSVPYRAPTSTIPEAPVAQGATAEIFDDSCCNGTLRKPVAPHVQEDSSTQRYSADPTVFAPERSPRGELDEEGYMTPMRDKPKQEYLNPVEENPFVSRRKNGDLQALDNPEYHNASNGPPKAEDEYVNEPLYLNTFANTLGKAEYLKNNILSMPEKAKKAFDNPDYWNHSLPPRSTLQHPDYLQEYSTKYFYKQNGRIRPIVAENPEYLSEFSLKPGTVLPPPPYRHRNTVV

[19] = target: Receptor tyrosine-protein kinase erbB-4 (Homo sapiens) (UniProt Q15303); conditions: at 10 µM
[20] = target: Focal adhesion kinase 1 (Homo sapiens) (UniProt Q05397); conditions: at 1 µM

SMILES: Nc1cccc(-c2cc3c(Oc4cccc(O)c4)ncnc3[nH]2)c1
- residual activity [1]: 0%
- residual activity [2]: 48%
- residual activity [3]: 4%
- residual activity [4]: 24%
- residual activity [5]: 2%
- residual activity [6]: 64%
- residual activity [7]: 15%
- residual activity [8]: 30%
- residual activity [9]: 6%
- residual activity [10]: 7%
- residual activity [11]: -1%
- residual activity [12]: 4%
- residual activity [13]: -1%
- residual activity [14]: 105% (inactive)
- residual activity [15]: 90%
- residual activity [16]: 2%
- residual activity [17]: -3%
- residual activity [18]: 71%
- residual activity [19]: 19%
- residual activity [20]: 87%
